The panel holds about 83,000 compounds, 20% with a hit somewhere; the sample as a whole holds those more often.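 Percent growth is the endpoint: 0 to 100 indicates growth inhibition (40 means 60% inhibition), 0 means no net growth, and negative values indicate cell death.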 Values without a mark were called inactive. Calls of active or inactive are those of the source. How the source made its calls: active means growth percent below 10; inactive means the rest.
What was measured:
Assay in all cases: NCI-60 one-dose screen, 48 h (100 = growth as untreated, 0 = no growth, -100 = all killed)
Conditions in all cases: 10 µM unless noted
SR leukemia = test system: SR leukemia
RPMI-8226 leukemia = test system: RPMI-8226 leukemia
OVCAR-8 ovarian = test system: OVCAR-8 ovarian
OVCAR-5 ovarian = test system: OVCAR-5 ovarian
OVCAR-4 ovarian = test system: OVCAR-4 ovarian
SK-OV-3 ovarian = test system: SK-OV-3 ovarian
IGROV1 ovarian = test system: IGROV1 ovarian
OVCAR-3 ovarian = test system: OVCAR-3 ovarian
HS 578T breast = test system: HS 578T breast
NCI/ADR-RES ovarian = test system: NCI/ADR-RES ovarian
T-47D breast = test system: T-47D breast
BT-549 breast = test system: BT-549 breast
MDA-MB-435 melanoma = test system: MDA-MB-435 melanoma
SW-620 colon = test system: SW-620 colon
MCF7 breast = test system: MCF7 breast
HCT-116 colon = test system: HCT-116 colon
HCC-2998 colon = test system: HCC-2998 colon
KM12 colon = test system: KM12 colon

Row | SMILES | growth (SR leukemia) | growth (RPMI-8226 leukemia) | growth (OVCAR-8 ovarian) | growth (OVCAR-5 ovarian) | growth (OVCAR-4 ovarian) | growth (SK-OV-3 ovarian) | growth (IGROV1 ovarian) | growth (OVCAR-3 ovarian) | growth (HS 578T breast) [%] | growth (NCI/ADR-RES ovarian) | growth (T-47D breast) | growth (BT-549 breast) | growth (MDA-MB-435 melanoma) | growth (SW-620 colon) | growth (MCF7 breast) | growth (HCT-116 colon) | growth (HCC-2998 colon) | growth (KM12 colon)
1 | O=C(NNc1nc2cc(F)ccc2n2c(CN3CCOCC3)ccc12)c1ccccc1 | 3.49% (active) | 10.9% | 13.1% | 28.9% | -14.9% (active) | 27.5% | 3.07% (active) | -8.34% (active) | 57.9 | 5.25% (active) | 11.8% | 25.7% | 27.3% | -1.14% (active) | -6.31% (active) | 0.232% (active) | 32.8% | 12.2%
2 | CC[C@@H](C(=O)[C@@H](C)[C@@H](O)[C@H](C)[C@@H]1O[C@@H]([C@@H](CC)C(=O)ONC(=O)c2ccccc2O)CC[C@@H]1C)C1O[C@]2(C=CC(=O)[C@]3(CC[C@@](C)([C@H]4CC[C@](O)(CC)[C@H](C)O4)O3)O2)[C@H](C)C[C@@H]1C (stereo partly specified) | 1.64% (active) | 24.6% | 54.9% | 47% | 53.3% | 120% | 58.8% | 5.93% (active) | 43.9 | 48.7% | 12.4% | 36.2% | 63% | 40.8% | 17.8% | 36.7% | 58.7% | 51.3%
3 | C1CCC(N2CN3c4nonc4N4CN(C5CCCCC5)CN5c6nonc6N(C2)C3C45)CC1 (stereo unspecified) | 83.8% | 81.3% | 95.5% | 102% | 88.9% | 109% | 104% | 101% | 86.6 | 93.3% | 95.3% | 99.8% | 100% | 92.8% | 89.1% | 101% | 98.4% | 98.8%
4 | COc1cc(/C=C/C(=O)c2cc(OC)c(OC)c(OC)c2)ccc1Oc1nc2c(c(=O)n(C)c(=O)n2C)n1C | 8.62% (active) | 6.12% (active) | 10.7% | 5.82% (active) | 19.1% | 30.3% | -8.8% (active) | -48.4% (active) | 26.7 | 0.709% (active) | -16.1% (active) | -57.7% (active) | -44% (active) | -40% (active) | 0.476% (active) | -80.6% (active) | -85.9% (active) | -62.1% (active)
5 | CCCCNC(=O)c1ccc2c(c1)nc(-c1ccccc1)n2C1CCCCC1 | 69.2% | 88.3% | 102% | 102% | 102% | 48.4% | 109% | 115% | 110 | 98% | 88.1% | 99.7% | 99.9% | 107% | 82.1% | 93.1% | 102% | 88.4%
6 | Ic1ccc(Nc2nc3nonc3nc2Nc2ccc(I)cc2)cc1 | -12.6% (active) | -36.6% (active) | 6.55% (active) | 34% | 19.3% | -19.9% (active) | 28.5% | 9.01% (active) | 19.2 | 3.09% (active) | -9.49% (active) | -21.7% (active) | 6.04% (active) | 13.8% | 3.42% (active) | 0.308% (active) | 8.32% (active) | 7.87% (active)
7 | Cc1cc(=O)oc2cc(Oc3nc(Br)cn4c(Br)cnc34)ccc12 | 69.4% | 95.5% | 64.7% | 101% | 45.5% | 85.5% | 77.4% | 56.7% | 69.9 | 57.5% | 53.7% | 92.2% | 87.2% | 116% | 22.2% | 55.5% | 105% | 78.9%
8 | COc1cc(C=C2C(=O)NC(=S)NC2=O)cc(CN2CCCC2)c1O | 107% | 106% | 108% | 106% | 119% | 94.4% | 106% | 111% | 106 | 108% | 110% | 114% | 100% | 108% | 96.1% | 113% | 110% | 110%
9 | O=c1oc2c(cc1-c1ccccc1)c[n+]([O-])c1ccccc21 | 103% | 98.2% | 94.9% | 102% | 98.6% | 104% | 102% | 112% | 99.9 | 109% | 91% | 95.5% | 101% | 103% | 91.1% | 98.8% | 107% | 104%
10 | CC1(C)CC[C@]23CC[C@]4(C)[C@H](CC[C@@H]5[C@@]6(C)CCNCC(C)(C)[C@@H]6CC[C@]54C)[C@H]2[C@H]1OC3 | 4.33% (active) | 29.7% | 97.4% | 106% | 99.8% | 96.5% | 107% | 98.5% | 104 | 104% | 77.8% | 94.2% | 86.5% | 49.9% | 91.5% | 55% | 28.6% | 81.4%
11 | CCOC(=O)C#Cc1c(C(=O)OCC)nnn1[C@@H]1O[C@H](COC)[C@@H](OC)[C@H]1OC | 8.26% (active) | 62.5% | 104% | 90.1% | 73.5% | 92.6% | 95.1% | 15.5% | 97 | 109% | 15.2% | 98.7% | 98.7% | -38.7% (active) | 8.52% (active) | 84% | 128% | 105%
12 | O=C1C=CC2(O)OC/C(=C\c3ccccc3)C(O)=C2C1=O (stereo unspecified) | 6.55% (active) | 0.943% (active) | 8.41% (active) | 29.3% | 30.4% | 86.6% | -13% (active) | 11.7% | 39 | 16.7% | -19.8% (active) | -1.66% (active) | 15.8% | 5.52% (active) | 23.4% | -9.7% (active) | 80.6% | -16.9% (active)
13 | O=C1O[C@@H](c2ccccc2Cl)[C@@H]2c3cc4c(cc3CCN12)OCO4 | 100% | 94.4% | 98.7% | 113% | 104% | 119% | 94% | 100% | 101 | 104% | 69.9% | 101% | 105% | 97.2% | 103% | 94.9% | 106% | 97.8%
14 | C=CCN=c1sc(-c2ccc3ccccc3c2)cn1NC(=O)c1cc2ccc1CCc1ccc(cc1)CC2 | 39.1% | 25.8% | 65.5% | 103% | 33.5% | 82.1% | 81.3% | 53.2% | 58.7 | 67.2% | 20.8% | 53.9% | 67.5% | 72.9% | 35.9% | 27.1% | 89.1% | 56.6%
15 | O=c1oc2c(cc1-c1ccccc1)c(=O)[nH]c1ccccc12 | 108% | 101% | 95.7% | 103% | 99.6% | 105% | 103% | 112% | 98.1 | 102% | 95.4% | 97.5% | 97.7% | 105% | 87.3% | 97.1% | 105% | 101%
16 | O=c1cc(CP(=O)(O)O)c2cc(O)c(-c3ccccc3)cc2o1 | 95.2% | 99.2% | 101% | 101% | 98.5% | 102% | 104% | 108% | 101 | 102% | 101% | 108% | 99.2% | 98.3% | 96.9% | 108% | 102% | 105%
17 | COC(=O)Cn1c2c(c3c(OC)cccc31)C(=O)c1ccccc1-2 | 84.8% | 85.3% | 107% | 81.1% | 101% | 96.9% | 110% | 116% | 97.2 | 95.5% | 89.7% | 103% | 112% | 96.9% | 85.9% | 89.1% | 89.8% | 107%
